Laboratory results: PubChem BioAssay AID1159580 (chemical genetic matrix, 2015)
Screen size: about 5,500 compounds; about 2,000 (36%) were called active. Inconclusive results (about 18%) are left out. Rule as the data show it: active = normalized growth mostly below about 0.91 (no sharp cut-off); inconclusive = no clear call, values can overlap the other calls; inactive = mostly above about 0.92. Some of the results follow.

Test: chemical genetic growth profiling, strain panel (AID 1159580);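 also: tested at 20 µM; growth read once vehicle control cultures reached saturation at 30 °C; 1 = growth at the plate median or of vehicle wells; lower values mean less growth of the strain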
Settings: growth OD
[1] = S. cerevisiae deletion strains, locus YDL101C, strain DUN1, active compounds read low
[2] = S. cerevisiae deletion strains, locus YHR030C, strain SLT2, active compounds read low
[3] = S. cerevisiae deletion strains, locus YAL013W, strain DEP1, active compounds read low
[4] = S. cerevisiae deletion strains, locus YBR229C, strain ROT2, active compounds read low
[5] = S. cerevisiae deletion strains, locus YDR150W, strain NUM1, active compounds read low
[6] = S. cerevisiae deletion strains, locus YEL061C, strain CIN8, active compounds read low
[7] = S. cerevisiae deletion strains, locus YGR078C, strain PAC10, active compounds read low
[8] = S. cerevisiae deletion strains, locus YHR087W, strain rtc3, active compounds read low
[9] = S. cerevisiae deletion strains, locus YJR043C, strain POL32, active compounds read low
[10] = S. cerevisiae deletion strains, locus YJR075W, strain HOC1, active compounds read low
[11] = S. cerevisiae deletion strains, locus YLR039C, strain RIC1, active compounds read low
[12] = S. cerevisiae deletion strains, locus YLR058C, strain SHM2 (second series), active compounds read low
[13] = S. cerevisiae deletion strains, locus YLR085C, strain ARP6, active compounds read low
[14] = S. cerevisiae deletion strains, locus YLR262C, strain YPT6, active compounds read low
[15] = S. cerevisiae deletion strains, locus YML094W, strain GIM5, active compounds read low
[16] = S. cerevisiae deletion strains, locus YMR219W, strain ESC1, active compounds read low
[17] = S. cerevisiae deletion strains, locus YMR263W, strain SAP30, active compounds read low
[18] = S. cerevisiae deletion strains, locus YMR307W, strain GAS1, active compounds read low
[19] = S. cerevisiae deletion strains, locus YNL128W, strain TEP1, active compounds read low
[20] = S. cerevisiae deletion strains, locus YNL153C, strain GIM3, active compounds read low
[21] = S. cerevisiae deletion strains, locus YNL298W, strain CLA4 (second series), active compounds read low
[22] = S. cerevisiae deletion strains, locus YNL322C, strain KRE1, active compounds read low
[23] = S. cerevisiae deletion strains, locus YNR030W, strain Alg12, active compounds read low
[24] = S. cerevisiae deletion strains, locus YPL055C, strain LGE1, active compounds read low
[25] = S. cerevisiae deletion strains, locus YPL241C, strain CIN2, active compounds read low
[26] = S. cerevisiae deletion strains, locus YPR135W, strain CTF4, active compounds read low
[27] = S. cerevisiae strains, strain wild type, active compounds read low

Measured: normalized growth

Nc1ccccc1C(=O)Nc1cc(C(F)(F)F)cc(C(F)(F)F)c1
inactive: S. cerevisiae deletion strains, locus YAR019C, strain CDC15, active compounds read low 0.957 | S. cerevisiae deletion strains, locus YBL105C, strain PKC1, active compounds read low 0.973 | S. cerevisiae deletion strains, locus YBR135W, strain CKS1, active compounds read low 0.985 | S. cerevisiae deletion strains, locus YBR136W, strain MEC1, active compounds read low 0.946 | S. cerevisiae deletion strains, locus YBR160W, strain CDC28, active compounds read low 0.982 | S. cerevisiae deletion strains, locus YDL017W, strain CDC7, active compounds read low 0.978 | S. cerevisiae deletion strains, locus YDL028C, strain MPS1, active compounds read low 0.943 | [1] 0.937 | S. cerevisiae deletion strains, locus YDL108W, strain KIN28, active compounds read low 0.969 | S. cerevisiae deletion strains, locus YDL132W, strain cdc53, active compounds read low 0.967 | S. cerevisiae deletion strains, locus YDL214C, strain PRR2, active compounds read low 1 | S. cerevisiae deletion strains, locus YDR052C, strain DBF4, active compounds read low 0.97 | S. cerevisiae deletion strains, locus YDR054C, strain cdc34, active compounds read low 0.96 | S. cerevisiae deletion strains, locus YDR226W, strain ADK1, active compounds read low 0.976 | S. cerevisiae deletion strains, locus YDR477W, strain SNF1, active compounds read low 0.992 | S. cerevisiae deletion strains, locus YER123W, strain YCK3, active compounds read low 0.957 | S. cerevisiae deletion strains, locus YER133W, strain GLC7, active compounds read low 1.01 | S. cerevisiae deletion strains, locus YFL009W, strain cdc4, active compounds read low 0.968 | S. cerevisiae deletion strains, locus YFL029C, strain CAK1, active compounds read low 0.944 | S. cerevisiae deletion strains, locus YFR003C, strain YPI1, active compounds read low 0.984 | S. cerevisiae deletion strains, locus YFR019W, strain FAB1, active compounds read low 0.986 | S. cerevisiae deletion strains, locus YFR028C, strain CDC14, active compounds read low 0.974 | S. cerevisiae deletion strains, locus YGR040W, strain KSS1, active compounds read low 1.01 | S. cerevisiae deletion strains, locus YGR052W, strain FMP48, active compounds read low 0.921 | S. cerevisiae deletion strains, locus YGR092W, strain DBF2, active compounds read low 0.961 | [2] 0.855 | S. cerevisiae deletion strains, locus YHR079C, strain IRE1, active compounds read low 0.836 | S. cerevisiae deletion strains, locus YHR082C, strain KSP1, active compounds read low 0.851 | S. cerevisiae deletion strains, locus YHR205W, strain SCH9, active compounds read low 0.816 | S. cerevisiae deletion strains, locus YIL147C, strain SLN1, active compounds read low 0.946 | S. cerevisiae deletion strains, locus YJL095W, strain BCK1, active compounds read low 0.844 | S. cerevisiae deletion strains, locus YJL128C, strain PBS2, active compounds read low 0.914 | S. cerevisiae deletion strains, locus YJL157C, strain FAR1, active compounds read low 1.01 | S. cerevisiae deletion strains, locus YJR016C, strain ILV3, active compounds read low 0.943 | S. cerevisiae deletion strains, locus YJR066W, strain TOR1 (second series), active compounds read low 0.997 | S. cerevisiae deletion strains, locus YJR066W, strain TOR1, active compounds read low 0.903 | S. cerevisiae deletion strains, locus YKL048C, strain ELM1, active compounds read low 0.949 | S. cerevisiae deletion strains, locus YKL067W, strain YNK1, active compounds read low 0.978 | S. cerevisiae deletion strains, locus YKL101W, strain HSL1, active compounds read low 0.957 | S. cerevisiae deletion strains, locus YKL193C, strain SDS22, active compounds read low 0.955 | S. cerevisiae deletion strains, locus YKL203C, strain TOR2, active compounds read low 1.06 | S. cerevisiae deletion strains, locus YLR133W, strain CKI1, active compounds read low 0.934 | S. cerevisiae deletion strains, locus YLR403W, strain SFP1, active compounds read low 1.02 | S. cerevisiae deletion strains, locus YML070W, strain DAK1, active compounds read low 0.933 | S. cerevisiae deletion strains, locus YMR001C, strain CDC5, active compounds read low 0.975 | S. cerevisiae deletion strains, locus YMR205C, strain PFK2 (second series), active compounds read low 0.947 | S. cerevisiae deletion strains, locus YMR277W, strain FCP1, active compounds read low 0.952 | S. cerevisiae deletion strains, locus YNL006W, strain LST8, active compounds read low 0.937 | S. cerevisiae deletion strains, locus YNL020C, strain ARK1, active compounds read low 0.945 | S. cerevisiae deletion strains, locus YNL161W, strain CBK1, active compounds read low 0.971 | S. cerevisiae deletion strains, locus YNL183C, strain NPR1, active compounds read low 0.871 | S. cerevisiae deletion strains, locus YNL207W, strain RIO2, active compounds read low 0.963 | S. cerevisiae deletion strains, locus YNL222W, strain SSU72, active compounds read low 0.977 | S. cerevisiae deletion strains, locus YNL307C, strain MCK1 (second series), active compounds read low 0.941 | S. cerevisiae deletion strains, locus YOL078W, strain AVO1, active compounds read low 0.961 | S. cerevisiae deletion strains, locus YOL136C, strain PFK27, active compounds read low 0.956 | S. cerevisiae deletion strains, locus YOR061W, strain CKA2, active compounds read low 0.99 | S. cerevisiae deletion strains, locus YOR119C, strain RIO1, active compounds read low 0.981 | S. cerevisiae deletion strains, locus YOR231W, strain MKK1, active compounds read low 0.87 | S. cerevisiae deletion strains, locus YOR329C, strain SCD5, active compounds read low 0.969 | S. cerevisiae deletion strains, locus YPL031C, strain PHO85, active compounds read low 0.991 | S. cerevisiae deletion strains, locus YPL153C, strain RAD53, active compounds read low 0.987 | S. cerevisiae deletion strains, locus YPL204W, strain HRR25, active compounds read low 0.976 | S. cerevisiae deletion strains, locus YPL209C, strain IPL1, active compounds read low 0.952 | S. cerevisiae deletion strains, locus YPR025C, strain CCL1, active compounds read low 0.985 | S. cerevisiae deletion strains, locus YPR106W, strain ISR1, active compounds read low 0.934 | S. cerevisiae deletion strains, locus YPR111W, strain DBF20, active compounds read low 0.946 | S. cerevisiae deletion strains, strain NNK1, active compounds read low 0.93 | S. cerevisiae deletion strains, strain TSCII, active compounds read low 0.974
active: S. cerevisiae deletion strains, locus YLR113W, strain HOG1, active compounds read low 0.762 | S. cerevisiae deletion strains, locus YPL256C, strain CLN2, active compounds read low 0.781

CCOC(=O)C(O)(c1ccc(N)c(C)c1)C(F)(F)F (stereo not drawn)
inactive: [3] 0.995 | [4] 1 | [1] 0.996 | [5] 0.928 | [6] 0.988 | [7] 0.992 | [2] 0.953 | [8] 1.02 | S. cerevisiae deletion strains, locus YJL187C, strain SWE1, active compounds read low 1 | [9] 0.925 | [10] 0.991 | [11] 0.988 | [12] 1.01 | [13] 0.996 | [14] 1.02 | [15] 0.991 | [16] 0.982 | [17] 0.999 | [18] 0.946 | [19] 1.01 | [20] 0.993 | [21] 1 | [22] 1 | [23] 1.01 | [24] 0.935 | [25] 0.996 | [26] 0.982 | [27] 0.981

O=C(CN1CCOCC1)Nc1cc(C(F)(F)F)cc(C(F)(F)F)c1
inactive: [3] 0.999 | [4] 1.01 | S. cerevisiae deletion strains, locus YCL061C, strain MRC1, active compounds read low 1.01 | [1] 1 | S. cerevisiae deletion strains, locus YDL134C, strain PPH21, active compounds read low 0.995 | [5] 1 | [6] 1.01 | [7] 1.01 | [2] 1.02 | [8] 0.995 | [9] 0.974 | [10] 0.986 | [11] 1.06 | [12] 1 | [13] 0.988 | [14] 1.05 | [15] 0.996 | [16] 1.01 | [17] 0.986 | [18] 1.01 | [19] 0.993 | [20] 0.99 | [21] 0.992 | [22] 1 | [23] 0.994 | [24] 0.972 | [25] 1.07 | [26] 1.02 | [27] 0.999
